Test results taken from publication PMC6212833.
In all, about 2,000 compounds went through this assay and about 15 (0.8%) showed an effect of 50% or more. Only a selection was taken, and strong results are over-represented in it overall.

system: Balamuthia mandrillaris (ATCC PRA-291) trophozoites, axenic culture; assay: primary screen, percent inhibition; higher = more effect of the substance; settings: 20 µM;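 also: 0% = vehicle wells and 100% = lysate wells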
Procedure: Screening of a clinically approved library of compounds, compiled by the Small Molecule Discovery Center (SMDC) at the UCSF, was completed at 20 µM in 0.2% DMSO. All 2,177 drugs in the library were stored as 10 mM stocks dissolved in 100% DMSO (Sigma-Aldrich) at −20°C. B. mandrillaris amoebae were resuspended in axenic medium and distributed into opaque 384-well plates (Corning) at a density of 3,000 amoebae per well using a BioMek NX liquid handler. Negative-control wells were treated with vehicle only (0.2% DMSO in axenic medium), and positive-control wells simulating total destruction of amoebae were seeded with amoeba lysate generated by 3 consecutive freeze-thaw cycles. Following 72 h of incubation, 30 µl of CellTiter Glo reagent (CTG; Promega) was added to each well. The luminescence was measured with a Promega GloMax-Multi+ plate reader at 2, 4, and 8 h after CTG addition. […] The B-score, representing a plate-based statistical approach for correcting row, column, and edge effects, was also calculated for each compound in the library (75).

| Compound | % Inhibition |
| --- | --- |
| CCC1(CC)C(=O)C=CNC1=O | 27.7% |
| C[N+](C)(C)CCCCCC[N+](C)(C)C | 26% |
| COc1ccc2cc3[n+](cc2c1OC)CCc1cc2c(cc1-3)OCO2 | 29.8% |
| CCC1C(C)=NN=C(c2ccc(OC)c(OC)c2)c2cc(OC)c(OC)cc21 (centres unmarked) | 11.9% |
| Cc1ccccc1C(OCCN(C)C)c1ccccc1 (centres unmarked) | -5.39% |
| COc1ccc2c(c1)N(C[C@H](C)CN(C)C)c1ccccc1S2 | 2.52% |
| CN1CCc2c(c3ccccc3n2Cc2ccccc2)C1 | 34.1% |
| COC(=O)C1[C@H]2C[C@H]3c4[nH]c5ccccc5c4CCN3C[C@@H]2CC[C@@H]1O (some centres unmarked) | 22.5% |
| CCN(CC)C(=O)C1CN2CCc3cc(OC)c(OC)cc3C2CC1OC(C)=O (centres unmarked) | 18.9% |
| COc1ccc2cc([C@H](C)C(=O)O)ccc2c1 [130714-L6] | 22.7% |
| CC(=O)OCC(=O)[C@@]1(O)CCC2C3CCC4=CC(=O)CC[C@]4(C)C3[C@@H](O)C[C@@]21C (some centres unmarked) | 33.3% |
| O=C(O)C[C@H](O)C[C@H](O)/C=C/c1c(C2CC2)nc2ccccc2c1-c1ccc(F)cc1 | 15.5% |
| Cc1ncc([N+](=O)[O-])n1CC(C)O (centres unmarked) | 35.8% |
| C/C=C(/C)C(=O)O[C@@H]1[C@H](OC(C)=O)[C@@]2(CO)C(CC1(C)C)C1=CCC3[C@@]4(C)CC[C@H](O[C@@H]5O[C@H](C(=O)O)[C@@H](O[C@@H]6O[C@H](CO)[C@@H](O)[C@H](O)[C@H]6O)[C@H](O)[C@H]5O[C@@H]5O[C@H](CO)[C@@H](O)[C@H](O)[C@H]5O)[C@](C)(CO)C4CC[C@@]3(C)[C@]1(C)C[C@H]2O (some centres unmarked) | 3.82% |
| NC[C@H](O)c1ccc(O)c(O)c1 [130720-L3] | 14.8% |
| c1ccc(-c2ccc(C(c3ccccc3)n3ccnc3)cc2)cc1 (centres unmarked) | 2.05% |
| COc1cc2ncnc(Nc3ccc(F)c(Cl)c3)c2cc1OCCCN1CCOCC1 [756745-L3] | -9.92% |
| CN1[C@@H]2C[C@@H](OC(=O)[C@H](CO)c3ccccc3)C[C@H]1[C@@H]1O[C@@H]12 | 20.7% |
| Nc1c2c(nc3ccccc13)CCCC2 | 30.5% |
| CCCCc1oc2ccccc2c1C(=O)c1cc(I)c(OCCN(CC)CC)c(I)c1 | 14.9% |
| Cc1c(C(N)=O)cc([N+](=O)[O-])cc1[N+](=O)[O-] | 20.6% |
| O=C(NCCCN1CCOCC1)c1ccc(Cl)cc1 | 17.5% |
| O=C(O)c1cccnc1Nc1cccc(C(F)(F)F)c1 | 25.3% |
| CN(C)c1ccc(C(=C2C=CC(=[N+](C)C)C=C2)c2ccc(N(C)C)cc2)cc1 | 61.7% |
| C/C(=C\C(=O)OCCCCCCCCC(=O)O)C[C@@H]1OC[C@H](C[C@@H]2O[C@H]2[C@@H](C)[C@H](C)O)[C@@H](O)[C@H]1O | 26.3% |
| Cc1oncc1C(=O)Nc1ccc(C(F)(F)F)cc1 | 15% |

| Compound | % Inhibition |
| --- | --- |
| OC[C@H]1O[C@@](CO)(OC[C@@]2(O)O[C@H](CO)[C@@H](O)[C@@H]2O)[C@@H](O)[C@@H]1O | 26.1% |
| CC(=O)N[C@@H](CS)C(=O)O [129971-L5] | 0.0866% |
| COc1ccc2[nH]c(S(=O)Cc3ncc(C)c(OC)c3C)nc2c1 (centres unmarked) [255785-L6] | 24.6% |
| Cc1c(NC(=O)c2cccnc2)c(=O)n(-c2ccccc2)n1C | 70.2% |
| O=c1[nH]c(=O)n([C@H]2C[C@H](O)[C@@H](CO)O2)cc1F | 4.91% |
| CN1CCN(C(=O)O[C@H]2c3nccnc3C(=O)N2c2ccc(Cl)cn2)CC1 | 9.05% |
| C=CCN1CC[C@]23c4c5ccc(O)c4OC2C(=O)CC[C@@]3(O)[C@H]1C5 (some centres unmarked) | 29.3% |
| COCc1c(C(C)C)nc(C(C)C)c(/C=C/[C@@H](O)C[C@@H](O)CC(=O)O)c1-c1ccc(F)cc1 | 66.1% |
| CC1=C(CC(=O)O)c2cc(F)ccc2/C1=C\c1ccc(S(C)(=O)=O)cc1 | 12.2% |
| COc1cc(N)c(Cl)cc1C(=O)N[C@H]1CCN(CCCOc2ccc(F)cc2)C[C@H]1OC | 9.62% |
| O=C(O)C1=C(CSc2nnnn2CS(=O)(=O)O)CS[C@@H]2C(NC(=O)[C@H](O)c3ccccc3)C(=O)N12 (some centres unmarked) | 15.1% |
| CO[C@H]1O[C@@H]2O[C@@]3(C)CC[C@H]4[C@H](C)CC[C@@H]([C@H]1C)[C@@]24OO3 | 48.7% |
| Cc1cc2c(cc1S(N)(=O)=O)S(=O)(=O)CCC2 | 25.8% |
| CC(=O)OCC(COC(C)=O)OC(C)=O | -1.82% |
| CC(=O)OCC(=O)[C@@]12OC(C)(C)O[C@@H]1C[C@H]1[C@@H]3C[C@H](F)C4=CC(=O)C=C[C@]4(C)[C@@]3(F)[C@@H](O)C[C@@]12C | 11.4% |
| C[C@]12CCC3c4ccc(OS(=O)(=O)O)cc4CCC3C1CCC2=O (some centres unmarked) | -1.63% |
| C[N+]1(C)[C@@H]2C[C@@H](OC(=O)C(O)(c3cccs3)c3cccs3)C[C@H]1[C@@H]1O[C@@H]12 | 11.2% |
| O=C(O)P(=O)(O)O | 19.1% |
| CC(C)c1nc(N(C)S(C)(=O)=O)nc(-c2ccc(F)cc2)c1/C=C/[C@@H](O)C[C@@H](O)CC(=O)O | 35.4% |
| CC(C)OC(=O)CCC/C=C\C[C@@H]1[C@@H](CC[C@@H](O)CCc2ccccc2)[C@H](O)C[C@@H]1O | 12.8% |
| CC(C)/N=C(N)/N=C(\N)Nc1ccc(Cl)cc1 [131550-L3] | 10.7% |
| NC(=O)N1c2ccccc2C=Cc2ccccc21 | 6.46% |
| CCCCC(F)(F)[C@@]1(O)CC[C@H]2[C@@H](CC(=O)[C@@H]2CCCCCCC(=O)O)O1 | 20.6% |
| CCN(CC)CCOC(=O)C(Cc1cccc2ccccc12)CC1CCCO1 (centres unmarked) | 24.5% |
| CC[C@H](NC(C)C)[C@H](O)c1ccc(O)c2nc(O)ccc12 | 6.56% |
| CC(=O)[C@@]1(O)CC[C@H]2[C@@H]3C[C@H](C)C4=CC(=O)C=C[C@]4(C)[C@@]3(F)[C@@H](O)C[C@@]21C | 10.1% |

| Compound | % Inhibition |
| --- | --- |
| Cc1ccc(-c2cc(C(F)(F)F)nn2-c2ccc(S(N)(=O)=O)cc2)cc1 | 20.5% |
| COCCCOc1cc(C[C@@H](C[C@H](N)[C@@H](O)C[C@H](C(=O)NCC(C)(C)C(N)=O)C(C)C)C(C)C)ccc1OC | -4.92% |
| O=C(O)C1CSCN1 (centres unmarked) | 29% |
| CC[C@H]1OC(=O)[C@H](C)[C@@H](O[C@H]2C[C@@](C)(OC)[C@@H](O)[C@H](C)O2)[C@H](C)[C@@H](O[C@@H]2O[C@H](C)C[C@H](N(C)C)[C@H]2O)[C@](C)(OC)C[C@@H](C)C(=O)[C@H](C)[C@@H](O)[C@]1(C)O | 8.87% |
| CCC(COC(=O)c1cc(OC)c(OC)c(OC)c1)(c1ccccc1)N(C)C (centres unmarked) | 17.5% |
| CN1C(C(=O)Nc2ccccn2)=C(O)c2ccccc2S1(=O)=O | 6.97% |
| CCCCCN(C)CCC(O)(P(=O)(O)O)P(=O)(O)O [756736-L2] | 25.4% |
| CC1(C)C(C=C(Cl)Cl)C1C(=O)OCc1cccc(Oc2ccccc2)c1 (centres unmarked) | 13.4% |
| O=S(=O)(O)CCS | 8.32% |
| N[C@@H](CSSC[C@H](N)C(=O)O)C(=O)O | -0.0671% |
| CC(C)/N=C(N)/N=C(\N)Nc1ccc(Cl)cc1 [131550-L2] | 9.42% |
| CO[C@@H]1[C@@H](OC(N)=O)[C@@H](O)[C@H](Oc2ccc3c(O)c(NC(=O)c4ccc(O)c(CC=C(C)C)c4)c(=O)oc3c2C)OC1(C)C | 9.7% |
| O=C(O)CCCCC(=O)O | 25.4% |
| C[C@@H](O)[C@H]1C(=O)N2C(C(=O)O)=C(S[C@@H]3CN[C@H](C(=O)Nc4cccc(C(=O)O)c4)C3)[C@H](C)[C@H]12 | 10.5% |
| Clc1ccc(CSC(Cn2ccnc2)c2ccc(Cl)cc2Cl)cc1 (centres unmarked) | 15.3% |
| C=CC[C@]1(O)CC[C@H]2[C@@H]3CCC4=CCCC[C@@H]4[C@H]3CC[C@@]21C | 5.59% |
| CCC(=O)OCC(=O)C1(OC(=O)CC)C(C)CC2C3CCC4=CC(=O)C=CC4(C)C3(Cl)C(O)CC21C (centres unmarked) | 22.7% |
| C=Cc1c(C)c2cc3[nH]c(cc4nc(cc5nc(cc1[nH]2)C(C)=C5CCC(=O)O)C(CCC(=O)O)=C4C)c(C)c3C=C | 5.79% |
| Cc1c(NC(C)C)c(=O)n(-c2ccccc2)n1C | -7.04% |
| CC1(C)S[C@@H]2[C@H](NC(=O)[C@H](NC(=O)N3CCN(S(C)(=O)=O)C3=O)c3ccccc3)C(=O)N2[C@H]1C(=O)O | 18.9% |
| Nc1nc(O)ncc1F | 15.6% |
| COc1ccc(CC2c3cc(OC)c(OC)cc3CC[N+]2(C)CCC(=O)OCCCCCOC(=O)CC[N+]2(C)CCc3cc(OC)c(OC)cc3C2Cc2ccc(OC)c(OC)c2)cc1OC (centres unmarked) [756849-L2] | 13.9% |
| CC[C@]1(O)C[C@H]2CN(CCc3c([nH]c4ccccc34)[C@@](C(=O)OC)(c3cc4c(cc3OC)N(C=O)[C@H]3[C@@](O)(C(=O)OC)[C@H](OC(C)=O)[C@]5(CC)C=CCN6CC[C@]43[C@@H]65)C2)C1 | 9.62% |
| C#C[C@]1(OC(C)=O)CCC2C3CCC4=C/C(=N/O)CCC4C3CC[C@@]21CC (some centres unmarked) | 19.6% |
| C=CCCCCCCCCC(=O)O [735790-L3] | 30.5% |
